Potency and affinity values are given separately. The source made the active and inactive calls.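 The calls were made as follows: active = CTGF level falls with dose and the fitted half-maximal dose is at most twice the top valid dose; inconclusive = flat fit with 30 to 70% drop, or a poor fit; inactive = the rest.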
Assay: YAP1 pathway inhibition via CTGF transcript levels, dose response, cell-based, DLD1 colon cancer, RT-qPCR, cherry-pick (AID 1053122)
Conditions: DLD1 CTGF mRNA (YAP1 pathway), 24 h; series mostly up to 26 µM

Row | SMILES | outcome
1 | N#Cc1cccc(-c2ccc3c(c2)[C@@H]2[C@@H](CCN2S(=O)(=O)c2ccc(F)cc2)[C@H](CO)N3)c1 | inactive
2 | NCC[C@H]1CC[C@@H](NC(=O)NC2CCCCC2)[C@H](CO)O1 | inactive
3 | O=S(=O)(c1ccccc1)N1CCCCN2[C@H](C1)[C@@H](c1ccc(C#CC3CCCC3)cc1)[C@@H]2CO | inactive
4 | COCC(=O)N1CC[C@@H]2[C@H](CO)Nc3ccc(C#Cc4ccc(F)cc4)cc3[C@@H]21 | inactive
5 | CCCNC(=O)N1[C@H](C#N)[C@@H](c2ccc(C#Cc3cccc(F)c3)cc2)[C@@H]1CO | inactive
6 | COc1cccc(-c2ccc([C@@H]3[C@@H](C#N)N(C(=O)Cc4ccncc4)[C@@H]3CO)cc2)c1 | inactive
7 | C[C@@H]1CN([C@H](C)CO)C(=O)c2ccccc2-c2ccccc2CO[C@@H]1CN(C)Cc1ccccc1C(F)(F)F | inactive
8 | Cc1ccc(S(=O)(=O)N2CC[C@H]3[C@H](CO)Nc4ccc(-c5cccc(C(=O)N(C)C)c5)cc4[C@H]32)cc1 | inactive
9 | C[C@@H]1CN([C@@H](C)CO)C(=O)c2ccccc2-c2ccccc2CO[C@H]1CN(C)C(=O)Nc1cccc(C(F)(F)F)c1 | inactive
